# Inconclusive results are not listed. Values without a mark were called inactive. Active and inactive are the calls of the source. Calls follow the shape of the dose curve; as a rule, active = well fitted cell-killing curve with a large enough effect; inconclusive = small, poorly fitted or top-dose-only effect, or effect the other way, or another doubt; inactive = no such curve, though single readings can be large or run the other way.
# Test: Identifying Small Molecule Inhibitors of Pancreatic Cancer Stem Cells (Panc1, Adherent) (AID 1259362);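 as to viability, % of control: compound exposure lasted 48 h before the viability read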
# Conditions: Potency: viability; series mostly up to 46.1 µM; viability, % of control: at the top concentration
# From the text: Progenitor-like cancer cells, often referred to as cancer stem cells (CSC), are believed to be the drivers of therapeutic resistance and rapid recurrence. CSCs are postulated to reside in specific niches characterized by low oxygen tension, limited nutrient supply, and high redox load. Selectively targeting CSC, alone or in combination with cytotoxic agents, as a means to produce durable remissions is an appealing concept. Modeling these cells in in vitro setting is an important step in finding new therapies and/or targets. Multiple reports highlight that forcing cells in culture into 3-dimensionaly architectures (spheroids) re-establishes key progenitor-like transcriptional signatures. Pancreatic cancer is among the diseases with the most dismal outlook which is driven, largely, by recurance following front-line therapies. […] In hopes of deriving new insight into the targeting of these pancreatic CSCs we examined three established pancreatic cancer cell lines in cytotoxicity assays versus a collection of approved and investigational drugs. Importantly, we screened these lines as traditional monolayer (2D) and spheroid (3D) formats to gain an appreciation of agents with differential activity.
# Multicellular tumor spheroids from Panc1, MiaPaCa-2, and the primary low-passage tissue culture line SB.06 were seeded in stem cell media (SCM) in nonadherent 6-well plates coated with hydrogel (Corning Life Sciences, Chelmsford, Mass) and pancreatic spheres generated for 14 days before screening. Cells were seeded into 1536-well solid-bottom white tissue culture treated Greiner Bio One Plates (789173-F) using a MultiDrop Combi (Thermofisher Scientific) dispenser and a small sterile cassette. One column was media alone to be used as a :"no cells" control. The plates were then covered with sterilized stainless steel gasketed lids from Kalypsys. After allowing cells to attach for 4 hours, 23 nL of test compound or control (negative control DMSO and positive control 9.2 uM Bortezomib-final) were added from a 1536-well polypropylene compound source plate to each well using a 1536 head pin tool from Kalypsys. Cells were then incubated for 48 hours at 37C, 95% relative humidity and 5% CO2. After 48 hours, plates were removed from the incubator and 3 uL of CellTiter-Glo (Promega) was added using an Aurora Flying Reagent Dispenser Bioraptor. Plates were incubated at room temperature for 10 minutes prior to reading the luminescence on the Viewlux (PerkinElmer). The relative luciferase units are used to calculate the percent activity using the activity of DMSO in the cells and no cells columns for normalization of no inhibition and full inhibition respectively.
# Potency is read from the fitted curve at half-maximal effect.
SMILES,"viability, % of control [%]",Potency
O=C(Nc1ccccc1-c1cn2c(CN3CCNCC3)csc2n1)c1cnc2ccccc2n1,96.1,–
NC(CO)(CO)CCc1ccc(Sc2cccc(OCc3ccccc3)c2)cc1Cl,78,–
CC(C)(C(=O)NCC(F)(F)C(F)(F)F)C(=O)N[C@@H]1C(=O)Nc2ccccc2-c2ccccc21,128,–
N#Cc1ccc(NC(=O)Nc2ccccc2Br)c2n[nH]nc12,117,–
CC1=C(/C=C/C(C)=C/C=C/C(C)=C/C(=O)Nc2ccc(O)cc2)C(C)(C)CCC1,–,23.5 µM (active)
CC(C)(C)C(=O)Oc1ccc2c(c1)nc(NC(=O)c1cccc([N+](=O)[O-])c1)n2CCCO,90.8,–
O=c1cc(CN2CCOCC2)occ1OCCCCCSc1ccnc2cc(C(F)(F)F)ccc12,72,–
COc1cc2ncnc(-n3nc(-c4ccccn4)nc3N)c2cc1OC,–,18.7 µM (active)
O=C(O)CCC1CCC(c2cc(F)ccc2F)(S(=O)(=O)c2ccc(Cl)cc2)CC1 (stereo not given),109,–
OC[C@H]1O[C@@H](n2cnc3c2NC=NC[C@@H]3O)C[C@H]1O,93.9,–
O=c1cc(N2CCOCC2)oc2c(-c3cccc4c3sc3ccccc34)cccc12,–,23.5 µM (active)
O=C1C(Cl)=C(NCCN2CCOCC2)C(=O)c2ncccc21,–,1.66 µM (active)
CC(C)[C@H](CO)Nc1nc(Nc2ccc(C(=O)O)c(Cl)c2)c2ncn(C(C)C)c2n1,124,–
c1ccc2c(-c3cnn4cc(-c5ccc(N6CCNCC6)cc5)cnc34)ccnc2c1,–,20.9 µM (active)
O=C(Nc1cc(Cl)cc2c1[nH]c1cnccc12)c1cccnc1,73.6,–

# Source: PubChem BioAssay (NCATS)
